NOMO-1 viab – STK33 inhibitor candidate reducing NOMO-1 cell viability; NOMO-1 AML viability, CellTiter-Glo luminescence, 72 h; inhibition, % (no concentration beside the values); 37,000 tested, 7.5% active; AID 2330; in the data active = inhibition above about 80%; inconclusive = no clear call, values can overlap the other calls
Hedgehog inh – blocks Sonic Hedgehog signaling | Shh-LIGHT2 Gli-luciferase reporter, 30 h | inhibition, % (concentration not given with the values) | 22,000 tested, 2.1% active | AID 2313;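 active = mean inhibition across valid replicates above about 65%, limit read from the data; inconclusive = mean under the limit, yet half or more replicates past it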;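 also: pathway switched on by Shh-conditioned medium diluted 1 in 25 in low serum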
MITF inhib – inhibitors of MITF | inhibition, % (test concentration not listed) | 37,000 tested, 0.28% active | TRPM1 promoter luciferase, luminescence, 24 h; in the data active = inhibition above about 85%; inconclusive = no clear call, values can overlap the other calls; inactive = below about 68%;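 also: human melanocyte line stably carrying TRPM1 promoter luciferase reporter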
Active calls of the source: *; ? = inconclusive; nt = no result shown; ! = not confirmed by another sample. This is a sample that favours compounds with a hit; in the whole collection about 7.8% have one here.

SMILES	NOMO-1 viab	Hedgehog inh	MITF inhib
Cc1cc(C)c(S(=O)(=O)NCCN2CCN(S(=O)(=O)c3c(C)cc(C)cc3C)CC2)c(C)c1	38	nt	0
C[C@H](CO)N1C[C@H](C)[C@@H](CN(C)Cc2ccc(C(F)(F)F)cc2)Oc2ccc(NS(=O)(=O)c3ccc(F)cc3)cc2C1=O	35	nt	-28
O=C(/C=C/c1ccc(O)cc1)OC[C@H]1O[C@@H](Oc2cc(O)c3c(c2)OC(c2ccc(O)cc2)CC3=O)[C@H](O)[C@@H](OC(=O)/C=C/c2ccc(O)cc2)[C@@H]1O (some centres not stated)	120*	37	-19
Cc1ccc(S(=O)(=O)Nc2cccc3cccnc23)c([N+](=O)[O-])c1	121*	nt	52
O[C@H]1C=C2CCN3Cc4cc5c(cc4C(C23)[C@@H]1O)OCO5 (some centres not stated)	110*	99*	63
COc1ccc(NC(=O)Nc2nn(Cc3c(F)cccc3Cl)cc2Cl)cc1OC	27	nt	-12
COc1ccc(NC(=O)Nc2ccc3c(c2)C(=O)N([C@H](C)CO)C[C@@H](C)[C@H](CN(C)S(=O)(=O)c2ccc(F)cc2)O3)cc1	-18	nt	-32
O=C(CCCn1cc([N+](=O)[O-])cn1)Nc1ccc(F)cc1	11	nt	-22
Cn1c(SCC(=O)Nc2ccc(Cl)cc2Cl)nc2ccccc2c1=O	29	nt	19
Cc1cc(C)n(CC(O)Cn2c3ccccc3c3ccccc32)c(=O)n1 (configuration not stated)	-10	nt	2
COc1ccc(NC(=O)Nc2ccc3c(c2)CC(=O)N([C@H](C)CO)C[C@@H](C)[C@@H](CN(C)Cc2ccc(Cl)c(Cl)c2)O3)cc1	115*	23	-1
O=C(CSc1nnc(-c2ccncc2)n1-c1ccccc1)c1ccc(Br)cc1	4	nt	20
C[C@@H]1CCCCO[C@@H](CN(C)Cc2ccc(Cl)c(Cl)c2)[C@@H](C)CN([C@H](C)CO)C(=O)c2cc(NS(=O)(=O)c3ccc(Cl)cc3)ccc2O1	73	-57	55
C=C1CC[C@@H]2[C@](C)(CO)[C@H](O)CC[C@@]2(C)[C@@H]1CC(O)C1=CCOC1=O (some centres not stated)	106*	28	-22
COc1ccc(C(=O)NCCNc2ccc([N+](=O)[O-])cc2C(F)(F)F)cc1	2	nt	10
CCOc1ccc2c(c1)C(C)=CC(C)(C)N2	28	21	-20
C[C@@H]1CN([C@@H](C)CO)C(=O)c2cc(NC(=O)CCCCCC(=O)Nc3ccccc3N)ccc2O[C@H]1CN(C)C(=O)NC1CCCCC1	-8	nt	-3
COc1ccc(S(=O)(=O)Nc2ccc3c(c2)CC(=O)N([C@@H](C)CO)C[C@H](C)[C@H](CN(C)C(=O)Nc2ccc(F)cc2)O3)cc1	-8	nt	-9
C[C@@H]1CN([C@@H](C)CO)C(=O)c2cccc(NC(=O)c3cnccn3)c2O[C@H]1CN(C)Cc1ccc(Cl)c(Cl)c1	105*	-12	36
COC(=O)c1cccc(NC(=O)CN(c2cccc(F)c2)S(C)(=O)=O)c1C	98*	nt	-19
COc1ccc(S(=O)(=O)Nc2ccc3c(c2)C(=O)N([C@H](C)CO)C[C@H](C)[C@H](CN(C)Cc2ccc(Cl)c(Cl)c2)O3)cc1	73	16	7
COc1ccc(OC)c(C2N=C(Nc3nc4ccccc4s3)NC3=C2C(=O)CC(C)(C)C3)c1 (configuration not stated)	115*	nt	48
COc1ccc(NC(=O)Nc2cccc3c2O[C@H](CN(C)Cc2ccc4c(c2)OCO4)[C@H](C)CN([C@@H](C)CO)C3=O)cc1	6	6	-13
Cc1cc(C)nc(Nc2n[nH]c(COc3cccc4cccnc34)n2)n1	14	nt	-32
C[C@@H]1CN([C@H](C)CO)C(=O)c2cccc(NC(=O)Nc3ccc(F)cc3)c2O[C@@H]1CN(C)S(=O)(=O)c1ccc(F)cc1	28	17	-4
SMILES	NOMO-1 viab	Hedgehog inh	MITF inhib
Cc1noc(C)c1S(=O)(=O)Nc1ccc2c(c1)CC(=O)N([C@H](C)CO)C[C@@H](C)[C@@H](CN(C)Cc1ccc(C(=O)Nc3ccccc3N)cc1)O2	100*	nt	4
Cc1ccc(S(=O)(=O)Nc2cccc3c2O[C@@H](CN(C)Cc2ccc(C(=O)Nc4ccccc4N)cc2)[C@H](C)CN([C@H](C)CO)C3=O)cc1	72	nt	-5
Cc1ccc(-c2nc(SCC(=O)c3ccccc3)n[nH]2)cc1	15	nt	-48
Cc1noc(C)c1S(=O)(=O)Nc1ccc2c(c1)C(=O)N([C@H](C)CO)C[C@H](C)[C@H](CN(C)CC1CC1)O2	17	-21	-8
C[C@H]1CN([C@@H](C)CO)C(=O)c2cccc(NC(=O)Nc3ccc(F)cc3)c2O[C@H]1CN(C)S(=O)(=O)c1ccc(F)cc1	20	83*	-6
CO[C@@H]1CC(OC2CCC3(C)C(CCC45CCC(C6=CC(=O)OC6)C(C)(CCC43)C5=O)C2)O[C@H](C)[C@@H]1O[C@@H]1O[C@H](CO[C@@H]2O[C@H](CO)[C@@H](O)[C@H](O)[C@H]2O)[C@@H](O)[C@H](O)[C@H]1O (some centres not stated)	119*	-34	20
COc1ccc(C(NC(C)=O)c2ccc3cccnc3c2O)cc1OC (configuration not stated)	107*	nt	69
CCCCN1COc2ccc(CCNC(=O)c3ccc(Cl)cc3)cc2C1	33	7	3
C[C@H](CO)N1C[C@H](C)[C@H](CN(C)Cc2ccc(Oc3ccccc3)cc2)Oc2ccc(NC(=O)Nc3ccccc3)cc2CC1=O	45	-23	-13
Cc1ccc2nc(NCCCO)[nH]c2c1	26	nt	-5
COC(=O)c1cccc(NC(=O)CN(c2ccc(Br)c(C)c2)S(C)(=O)=O)c1C	36	nt	-108
Cc1ccc(S(=O)(=O)NC(=O)NN2CC3CCCC3C2)cc1 (configuration not stated)	10	17	-44
C[C@H](CO)N1C[C@H](C)[C@H](CN(C)C)Oc2c(NC(=O)CCCCCC(=O)Nc3ccccc3N)cccc2C1=O	19	nt	-21
Fc1ccc(C(c2ccc(F)cc2)N2CCN(C/C=C/c3ccccc3)CC2)cc1	116*!	4	-9
Cc1noc(C)c1NC(=O)N(C)C[C@@H]1Oc2c(NC(=O)c3cnccn3)cccc2C(=O)N([C@@H](C)CO)C[C@@H]1C	15	-28	-13
COc1cc(/C=C2/SC(=Nc3cc(C)cc(C)c3)NC2=O)cc(Br)c1OC	120*	6	10
C[C@@H]1CN([C@H](C)CO)C(=O)c2cc(NS(=O)(=O)c3ccccc3)ccc2O[C@@H]1CN(C)Cc1ccc(Oc2ccccc2)cc1	71	88*	35
Cc1cccc(-c2nnc(SCC(=O)Nc3cc(F)ccc3C)n2-c2ccccc2)c1	5	nt	8
C[C@@H]1CN([C@H](C)CO)C(=O)c2cccc(NC(=O)c3ccc(-c4nccs4)cc3)c2O[C@@H]1CN(C)S(=O)(=O)c1ccccc1	3	17	-7
C[C@@H]1CN([C@@H](C)CO)C(=O)c2cccc(NC(=O)Nc3ccccc3)c2O[C@H]1CN(C)Cc1ccc(Cl)c(Cl)c1	102*	9	10
C[C@H]1CN([C@@H](C)CO)C(=O)Cc2cc(NS(=O)(=O)c3ccc(Cl)cc3)ccc2O[C@@H]1CN(C)CC1CCCCC1	120*	30	24
